Compounds without any hit were thinned out: in the full panel of roughly 83,000, 20% have a hit.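 For each line, cells grew in 96-well plates with the test compound present at a single concentration for 48 hours.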 Values without a mark were called inactive. Active and inactive are the calls of the source. How the source made its calls: active means growth percent below 10; inactive means the rest.
How the values were obtained:
Assay in all cases: NCI-60 one-dose screen, 48 h (100 = growth as untreated, 0 = no growth, -100 = all killed)
Conditions in all cases: 10 µM
[1] = test system: NCI-H23 lung
[2] = test system: NCI-H226 lung
[3] = test system: NCI-H322M lung
[4] = test system: HOP-62 NSCLC
[5] = test system: NCI-H460 lung
[6] = test system: NCI-H522 lung
[7] = test system: A549/ATCC NSCLC
[8] = test system: 786-0 renal
[9] = test system: COLO 205 colon
[10] = test system: DU-145 prostate
[11] = test system: K-562 leukemia
[12] = test system: MALME-3M melanoma
[13] = test system: MDA-MB-231 breast
[14] = test system: RXF 393 renal
[15] = test system: SF-268 CNS
[16] = test system: SF-295 CNS
[17] = test system: SF-539 CNS
[18] = test system: UACC-257 melanoma
[19] = test system: M14 melanoma
[20] = test system: HCT-15 colon

Structure (SMILES)	growth [1]	growth [2]	growth [3]	growth [4]	growth [5]	growth [6]	growth [7]	growth [8]	growth [9]	growth [10]	growth [11]	growth [12]	growth [13]	growth [14]	growth [15]	growth [16]	growth [17]	growth [18]	growth [19]	growth [20]
O=C(Nc1cccc(-n2cc(-c3ccncc3)c(-c3cc(O)cc(Cl)c3)n2)c1)c1ccc(N2CCOCC2)c(C(F)(F)F)c1	15.4%	94.7%	43.5%	-2.19% (active)	-26% (active)	18.8%	9.62% (active)	36.6%	80.5%	38%	-15.5% (active)	-26.9% (active)	-48% (active)	-45.6% (active)	52.7%	-35.4% (active)	2.4% (active)	9.38% (active)	-20.7% (active)	6.25% (active)
ClCC#CCSc1ncnc2c1ncn2CC#CCCl	-6.61% (active)	-13.6% (active)	15.3%	-58.4% (active)	1.04% (active)	-56% (active)	46.5%	13.3%	54.4%	-20.9% (active)	17.5%	-46.3% (active)	20.2%	-65.9% (active)	-22.4% (active)	8.11% (active)	26%	55%	2.78% (active)	30.1%
COc1cc(-c2cc(/C=C/C(=O)c3ccc(N)cc3)[nH]n2)cc(OC)c1OC	24.6%	51.8%	11.4%	23.9%	-28.9% (active)	10.8%	1.29% (active)	-28.9% (active)	-45% (active)	7.2% (active)	10.9%	58.3%	-2.03% (active)	-23.2% (active)	-9.2% (active)	22.9%	-64.1% (active)	29.2%	34.8%	-22.3% (active)
O=C1c2ccc3c4c(ccc(c24)C(=O)N1CCNCc1ccccc1)C(=O)N(CCNCc1ccccc1)C3=O	-49.4% (active)	115%	-43% (active)	95.6%	-26.7% (active)	-51.2% (active)	12.8%	52.4%	24.1%	20.7%	1.04% (active)	-68.4% (active)	39.9%	90.5%	7.12% (active)	-28.2% (active)	-54.2% (active)	95.8%	-62.3% (active)	-25.9% (active)
COc1cc(Cl)cc(-c2nn(-c3cccc(NC(=O)Nc4ccc(Cl)c(Cl)c4)c3)cc2-c2ccncc2)c1	5.72% (active)	7.27% (active)	32.3%	15.7%	3.1% (active)	-19% (active)	11.4%	19.6%	-70.3% (active)	12.1%	10%	-19.8% (active)	-21% (active)	4.46% (active)	25.3%	-2.42% (active)	20.9%	-11.5% (active)	18.7%	13.9%
COc1ccc2c(c1OC)O/C(=C\c1ncc([N+](=O)[O-])n1C)C2=O	-17.1% (active)	66.6%	84.1%	56%	-20.8% (active)	-54.5% (active)	19.3%	17.9%	-55.6% (active)	-24.7% (active)	28.8%	-68.9% (active)	-20.7% (active)	-65.7% (active)	-5.54% (active)	55.3%	63.5%	-55.8% (active)	-59.1% (active)	1.65% (active)
COc1cc(-c2cc(/C=C/C(=O)c3ccc4c(c3)OCO4)[nH]n2)cc(OC)c1OC	102%	84.6%	54.2%	48.7%	68.6%	57.4%	87.2%	40.6%	100%	48%	22.3%	95.7%	64.5%	75.4%	85.3%	19.5%	3.66% (active)	107%	101%	63.9%
Clc1ccc(Sc2nc(NC3CC3)nc(Sc3ccc(Cl)cc3)n2)cc1	81%	83.4%	86.7%	102%	89.3%	59.1%	80.9%	87.5%	74%	92.8%	75.2%	80.7%	81.1%	79.1%	79.3%	67.4%	95%	89.6%	86.2%	71.3%
CC(=O)OCc1cc(-c2nc3ccccc3[nH]c2=O)nn1-c1ccc(Cl)cc1	91.5%	93%	107%	94.9%	104%	-30.6% (active)	52%	96.4%	126%	110%	93.4%	108%	98.1%	102%	109%	96.5%	90.2%	14.8%	97.2%	88%
COc1ccc(-c2nn(-c3cccc(NC(=O)c4ccc5c(c4)OCCO5)c3)cc2-c2ccncc2)cc1Cl	45.9%	47.6%	54.4%	30.9%	9.42% (active)	-32.2% (active)	18.7%	14.7%	-6.14% (active)	39.8%	18.4%	4.38% (active)	27.2%	0.93% (active)	34.8%	-26% (active)	-20.7% (active)	34.9%	13.5%	32.8%
COc1cc(-c2nc(Nc3nc4ccccc4s3)[nH]c(=O)c2C#N)cc(OC)c1O	105%	102%	124%	99.5%	105%	97.2%	106%	101%	100%	113%	100%	118%	106%	105%	123%	116%	108%	102%	96.3%	107%
CC(=O)C1CCC2C3CC(F)C4=CC(=O)CCC4(C)C3C(O)CC12C (stereo not given)	104%	85.9%	90.9%	93%	103%	85.8%	82.3%	96.3%	104%	110%	86.1%	86.6%	98.8%	118%	106%	97.8%	101%	98.6%	93.6%	108%
Nc1nc(N=Nc2ccc(O)cc2)cc(=O)[nH]1	101%	114%	104%	102%	107%	112%	111%	105%	106%	116%	106%	96.4%	98.7%	74.4%	111%	94.9%	96.6%	112%	101%	101%
Cc1nc2ccc(CN(C)c3ccc(C(=O)N[C@@H](CCC(=O)O)C(=O)O)s3)cc2c(=O)[nH]1	54.9%	56.1%	85.9%	28.6%	29.1%	71.9%	60%	18.3%	58.5%	52.6%	30.6%	60.7%	89.4%	31.8%	26.4%	22.9%	6.05% (active)	46.7%	21.8%	74.5%
COc1cccc(Cn2c(-c3nonc3N)nc3ccccc32)c1	24.2%	49.2%	38.8%	29.9%	6.52% (active)	-18.4% (active)	16.4%	36.9%	-53.3% (active)	4.99% (active)	9.47% (active)	68.3%	27.7%	-40.1% (active)	42%	-26.9% (active)	-34.6% (active)	49.2%	20.4%	24.1%

— PubChem BioAssay (NCI)
